Among the data in PubChem BioAssay (NCI) are growth inhibition values, retold here.

A short description of assay [1]: NCI Yeast Anticancer Drug Screen. Data for the rad50 strain (AID 155).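 Also: 0% = growth of vehicle-only cultures of the same strain.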 The following applies: S. cerevisiae rad50 strain growth inhibition; at 50.0 µM; stronger effect = higher value. The essentials:
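DNA repair mutant yeast, compound exposure, growth read-out; inhibition is taken relative to vehicle.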

Assay [2] can be described thus: NCI Yeast Anticancer Drug Screen. Data for the mec2-1 strain (AID 157). The following applies: S. cerevisiae mec2-1 strain, at 50.0 µM, stronger effect = higher value. The gist of the method:
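Using mec2-1 yeast: add compound, measure growth, express inhibition versus vehicle-treated cultures.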

Assay [3] can be described thus: NCI Yeast Anticancer Drug Screen. Data for the sgs1 mgt1 strain (AID 161).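 Also: 0% = growth of cultures given vehicle only.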 The settings on record: S. cerevisiae sgs1 mgt1 strain, at 50.0 µM, stronger effect = higher value. The gist of the method:
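Yeast cells carrying a defined DNA-repair defect were exposed to test compounds. Growth inhibition was measured relative to vehicle-treated controls.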

A short description of assay [4]: NCI Yeast Anticancer Drug Screen. Data for the cln2 rad14 strain (AID 165).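 Also: 0% = growth equal to vehicle treated cultures.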 The settings on record: S. cerevisiae cln2 rad14 strain, at 50.0 µM, stronger effect = higher value. The essentials: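 Yeast strain cln2 rad14, bearing defects in cell cycle control and DNA repair, serves as the test system; values reflect growth inhibition compared with vehicle.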
A short description of assay [5]: NCI Yeast Anticancer Drug Screen. Data for the bub3 strain (AID 167). The settings on record: S. cerevisiae bub3 mutant strain, at 50.0 µM, stronger effect = higher value. The essentials: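 In this screen, a yeast mutant lacking normal mitotic checkpoint function is challenged with compound. Relative growth versus vehicle gives the inhibition value.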
Assay [6] can be described thus: NCI Yeast Anticancer Drug Screen. Data for the mlh1 rad18 strain (AID 175). The settings on record: S. cerevisiae mlh1 rad18 strain growth inhibition; at 50.0 µM; stronger effect = higher value. The gist of the method:
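Steps: expose repair-defective yeast to compound; measure growth; express inhibition against vehicle-treated controls.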

Compounds without any hit were thinned out: in the full panel of roughly 79,000, 15% have a hit. A number with no mark means an inactive call. The source made the active and inactive calls. Rule as the data show it: active = growth inhibition above about 70%; inactive = the rest.

Regarding `Cc1cccc2c1CCC21OC(=O)c2c1cc(F)c1ccccc21` (stereo not given), the growth inhibition in assay [1] is -13.3%; in assay [2], -15.4%; in assay [3], -8.5%; in assay [4], 2.55%; in assay [5], 14.5%; in assay [6], 4.35%.

Turning to `Nc1nc(N)c2cc(CNc3ccc(C(=O)NC(C(=O)O)C(=O)O)cc3)ccc2n1`, the growth inhibition was -39.1% in assay [1]; 8.1% in assay [2]; -3.15% in assay [3]; -16.6% in assay [4]; -14.2% in assay [5]; -15.6% in assay [6].

Consider `O=C(CBr)c1cc(-c2ccc(Cl)cc2)nc2c(-c3ccccc3)cccc12`, for which the growth inhibition is 14.2% in assay [1]; 1.2% in assay [2]; 27.6% in assay [3]; 48.9% in assay [4]; 2.15% in assay [5]; 14.4% in assay [6].

As for `[N-]=[N+]=NC1=NNC2(C(=O)N1)c1ccccc1-c1ccccc12`, the growth inhibition in assay [1] is -6.35%; in assay [2] it was -17.5%; in assay [3], -22.9%; in assay [4], -5.75%; in assay [5], -30.1%; in assay [6], -18.6%.

For the molecule `Cc1ccc(S(=O)(=O)N/N=C2\CCC3(C)C(CCC4C3CCC3(C)C(C(C)CCCC(C)C)CCC43)C2)cc1` (stereo not given), the growth inhibition was 42.3% in assay [1]; 17.8% in assay [2]; 35.3% in assay [3]; 27.6% in assay [4]; -4% in assay [5]; 33.9% in assay [6].

For the molecule `N=C(N)SCCC(=O)O`, the growth inhibition in assay [1] was -29.4%; in assay [2], -21.1%; in assay [3], -39.7%; in assay [4] it was -69.6%; in assay [5], 17.4%; in assay [6] it was -56.6%.

`NN(CC(=O)O)CC(=O)O`: the growth inhibition in assay [1] was 18.8%; in assay [2] it was -2.8%; in assay [3], 2%; in assay [4] it was 4.75%; in assay [5] it was 29.1%; in assay [6], 20.9%.

As to `c1ccc2c[n+](CCCC[n+]3ccc4ccccc4c3)ccc2c1`, the growth inhibition in assay [1] was 46.5%; in assay [2], 17.1%; in assay [3] it was 22.4%; in assay [4] it was 12.4%; in assay [5] it was 41.8%; in assay [6], 44.8%.

Take `O=[N+]([O-])c1cccc(S(=O)(=O)NC2c3ccccc3Oc3ccccc32)c1`: the growth inhibition in assay [1] was 22%; in assay [2], -3.65%; in assay [3], 26.9%; in assay [4], 21.4%; in assay [5] it was -10.7%; in assay [6], 24.8%.

In the case of `Cc1cc(C)c2cccc-2c(C)c1`, the growth inhibition was -11.8% in assay [1]; -11.3% in assay [2]; -12.3% in assay [3]; -6.15% in assay [4]; -4.9% in assay [5]; -9.95% in assay [6].

As to `CCCCNC(=S)/N=C/c1c(O)c2ccccc2[nH]c1=O`, the growth inhibition in assay [1] was -39.7%; in assay [2], -15.2%; in assay [3], -52.9%; in assay [4], -18.9%; in assay [5] it was 3.9%; in assay [6], -41%.

`COC(=O)/C(=C/C=C/c1ccccc1)N=[N+]=[N-]`: the growth inhibition in assay [1] is -20.5%; in assay [2] it was 7.5%; in assay [3], -12%; in assay [4] it was -11.6%; in assay [5], 3.2%; in assay [6], -10.1%.

On to `COc1cc(CNc2nc3c(N)cc(C(F)(F)F)cc3nc2-c2ccccc2)cc(OC)c1OC`, for which the growth inhibition is 0.25% in assay [1]; -9.35% in assay [2]; 6.6% in assay [3]; 17.6% in assay [4]; -11.3% in assay [5]; -25.6% in assay [6].

As for `O=[N+]([O-])c1cccc(S/N=C/c2ccccc2)c1`, the growth inhibition is 98.8% (active) in assay [1]; 98.4% (active) in assay [2]; 99% (active) in assay [3]; 92.3% (active) in assay [4]; 98.5% (active) in assay [5]; 98.8% (active) in assay [6].

With `Nc1ccc2ccc3ccccc3c2c1`, the growth inhibition in assay [1] was 50.8%; in assay [2], 5.6%; in assay [3], 43.4%; in assay [4] it was 31.8%; in assay [5], 27.5%; in assay [6], 44.2%.

In the case of `COc1ccc(OC(C)C(=O)O)c2c1CCCC2=O` (stereo not given), the growth inhibition in assay [1] is 21.6%; in assay [2], 6.3%; in assay [3], -17.1%; in assay [4] it was 25.6%; in assay [5] it was 5.15%; in assay [6] it was 22.7%.

For `O=C(CCCn1ccnc1[N+](=O)[O-])NCCn1ccnc1[N+](=O)[O-]`, the growth inhibition was 5.95% in assay [1]; 9.35% in assay [2]; -9.9% in assay [3]; 17.4% in assay [4]; -11.8% in assay [5]; -12.3% in assay [6].

As for `N#CC(CN1CCOCC1)[N+](=O)[O-]` (stereo not given), the growth inhibition in assay [1] is -2.2%; in assay [2], -4.6%; in assay [3], -14.2%; in assay [4], -24.6%; in assay [5], 16.6%; in assay [6] it was -13.6%.

`CC(C)CCC[C@@H](C)[C@H]1CC[C@H]2[C@@H]3C[C@@H](O)[C@@]4(O)C[C@@H](O)CC[C@]4(C)[C@H]3CC[C@]12C`: the growth inhibition in assay [1] is 27.6%; in assay [2], 8.65%; in assay [3], 14.1%; in assay [4] it was -12.4%; in assay [5], -7.25%; in assay [6] it was 19.5%.

Turning to `O=C1OC(Oc2ccccc2OC2OC(=O)c3ccccc32)c2ccccc21` (stereo not given), the growth inhibition in assay [1] was -6.9%; in assay [2], 3.7%; in assay [3], 0.4%; in assay [4] it was 5.95%; in assay [5], -5.05%; in assay [6], 9.85%.
